Laboratory results from PubChem BioAssay AID645 (SRMLSC, 2007).
About 450 (0.69%) of roughly 65,000 compounds were called active.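 Rule for the calls: active = HER2 level under 5% of the carrier-only control; inconclusive = no clear call, values can overlap the other calls; inactive = the rest.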 Many of the other results were omitted from the sample, so actives are more common in it than they were.

Target: Receptor tyrosine-protein kinase erbB-2 (Homo sapiens) (UniProt P04626)
Experiment: reducers of endogenous HER2 protein levels – SKBR-3 cells, AlphaScreen, 66K library, primary screen (AID 645);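 note: 100% = DMSO carrier and 0% = 500 nM PU-H71 HSP90 inhibitor; lower value means stronger loss of Her2 protein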
Settings: SKBR-3 HER2 protein level, 18-24 h, at 10 µM, hits give low values

Sequence of Receptor tyrosine-protein kinase erbB-2 (Homo sapiens) (P04626 whole entry, looked up): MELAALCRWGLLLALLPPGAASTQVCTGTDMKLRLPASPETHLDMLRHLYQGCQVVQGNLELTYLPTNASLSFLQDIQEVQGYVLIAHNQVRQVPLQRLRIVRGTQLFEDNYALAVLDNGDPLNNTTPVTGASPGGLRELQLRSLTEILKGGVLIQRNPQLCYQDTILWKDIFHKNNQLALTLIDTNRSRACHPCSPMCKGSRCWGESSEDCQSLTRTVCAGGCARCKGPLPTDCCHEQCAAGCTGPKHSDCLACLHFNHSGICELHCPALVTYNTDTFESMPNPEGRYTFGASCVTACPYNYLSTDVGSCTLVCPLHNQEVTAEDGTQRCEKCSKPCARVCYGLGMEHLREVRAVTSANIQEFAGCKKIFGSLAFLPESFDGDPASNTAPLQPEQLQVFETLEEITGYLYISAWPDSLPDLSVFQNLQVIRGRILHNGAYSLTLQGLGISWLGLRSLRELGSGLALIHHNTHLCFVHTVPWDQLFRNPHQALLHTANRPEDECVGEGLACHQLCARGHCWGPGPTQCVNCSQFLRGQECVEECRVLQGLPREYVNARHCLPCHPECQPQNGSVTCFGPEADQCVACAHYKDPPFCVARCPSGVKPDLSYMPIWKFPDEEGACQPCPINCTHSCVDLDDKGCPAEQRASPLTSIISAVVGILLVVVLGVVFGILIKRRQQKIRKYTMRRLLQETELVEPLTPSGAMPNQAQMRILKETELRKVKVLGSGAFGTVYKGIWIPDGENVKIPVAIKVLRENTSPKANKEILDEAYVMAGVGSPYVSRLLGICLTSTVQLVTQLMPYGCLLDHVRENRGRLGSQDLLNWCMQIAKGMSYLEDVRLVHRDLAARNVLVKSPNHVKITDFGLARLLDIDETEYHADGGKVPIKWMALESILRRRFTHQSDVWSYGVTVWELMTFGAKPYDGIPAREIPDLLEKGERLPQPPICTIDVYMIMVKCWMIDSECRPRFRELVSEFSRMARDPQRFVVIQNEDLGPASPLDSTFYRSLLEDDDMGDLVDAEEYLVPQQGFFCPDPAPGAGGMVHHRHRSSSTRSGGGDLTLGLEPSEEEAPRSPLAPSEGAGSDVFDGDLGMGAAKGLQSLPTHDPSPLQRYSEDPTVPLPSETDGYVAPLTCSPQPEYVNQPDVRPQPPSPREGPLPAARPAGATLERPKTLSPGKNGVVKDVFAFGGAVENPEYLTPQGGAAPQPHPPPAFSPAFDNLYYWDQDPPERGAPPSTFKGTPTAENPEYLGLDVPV

SMILES	HER2 level % of control
CCOC(=O)CSc1nncc2ccc(OC)c(OC)c12	115% (inactive)
COC(=O)Nc1c(C)n(C)n(-c2ccccc2)c1=O	89.1% (inactive)
COc1ccc(-c2nnc(SC(C)C#N)o2)cc1 (configuration not stated)	127% (inactive)
COC(=O)C1C(=O)c2c([nH]c(C(=O)OCCSC)c2C)CC1C (configuration not stated)	99.8% (inactive)
CS(=O)(=O)N(CC(=O)N1CCN(Cc2ccc3c(c2)OCO3)CC1)c1ccc2c(c1)OCO2	100% (inactive)
Cc1cc(C)nc(NC(=O)C(C)N2C(=O)c3ccccc3C2=O)n1 (configuration not stated)	89.5% (inactive)
CCOC(=O)c1c(C)n(C)c2ccc(OC)c(NC(=O)CN3CCC4(CC3)OCCO4)c12	34.4% (inactive)
CC(NC(=O)CSc1nc2c(cc1C#N)CN(C)CC2)c1ccccc1 (configuration not stated)	110% (inactive)
COc1cc(Br)cc(/C=N/c2ncn[nH]2)c1O	92.3% (inactive)
CCN(CC)C(=O)C1CCC(C)(C(=O)O)C1(C)C (configuration not stated)	100% (inactive)
CSC1=N/C(=C\C=C\c2cccs2)C(=O)S1	0.09% (active)
Cc1nc(-c2ccc(NC(=O)c3cccs3)cc2)cs1	103% (inactive)
COc1ccccc1N1CCN(C(=O)c2ccc(S(=O)(=O)N3CCCCC3)cc2)CC1	135% (inactive)
O=C(c1ccco1)N1CCN(C(=O)C2CC(c3ccc(F)cc3)=NO2)CC1 (configuration not stated)	57.7% (inactive)
Cc1ccccc1-n1c(SCC(=O)NCc2cccs2)nnc1-c1ccncc1	108% (inactive)
Cc1ccc(NC(=O)C2CC(c3ccc(F)cc3)=NO2)cc1 (configuration not stated)	127% (inactive)
Cc1cc(C)nc(SCc2ccccc2C#N)n1	112% (inactive)
CCCc1[nH]nc2c1C(c1ccc(OC)c(Cn3nc(C)c(Br)c3C)c1)C(C#N)=C(N)O2 (configuration not stated)	-20.4% (active)
COc1ccc(C(=O)N2CCC(C(=O)Nc3cccc(C)c3)CC2)cc1OC	97.1% (inactive)
CC1=C(C)CC2C(=O)N(c3cccc4ccccc34)C(=O)C2C1 (configuration not stated)	102% (inactive)
Cc1ccccc1CN1CCN(C(=O)c2cccc(F)c2)CC1	79% (inactive)
CC(=O)N1CCN(c2cccc(C)c2C)CC1	110% (inactive)
COc1ccccc1-n1nnnc1S(=O)(=O)Cc1ccc(Cl)cc1	-1.27% (active)
Cc1cc(NC(=O)CCC(=O)N(c2cccc(F)c2)C(C(=O)NC2CCCC2)c2ccncc2)no1 (configuration not stated)	97% (inactive)
CC(=O)Nc1ccc(S(=O)(=O)N2CCCC2C(=O)O)cc1 (configuration not stated)	162% (inactive)

SMILES	HER2 level % of control
Cc1ccccc1N1CC(c2nc3ccccc3[nH]2)CC1=O (configuration not stated)	99.4% (inactive)
CC1(C)CC(O)C(CCC(O)c2ccccc2)C(C)(C)N1 (configuration not stated)	89.8% (inactive)
Cc1nc2cc(-c3ccc(F)cc3)nn2c(N2CCOCC2)c1C	49.6% (inactive)
CCC(=NC1CC(C)(C)NC(C)(C)C1)C1=C(O)CC(C)(C)CC1=O	76% (inactive)
c1ccc(-n2ncc(-c3nn[nH]n3)n2)cc1	88.5% (inactive)
Cc1c(NC(=O)c2coc(=O)c(Br)c2)c(=O)n(-c2ccccc2)n1C	-15.4% (active)
CC(C)Oc1ccc(C2NC(=O)NC2=O)cc1 (configuration not stated)	81.7% (inactive)
CCN(CC)CCCN1C(=O)C(=O)/C(=C(/O)c2c(C)nc3ccccn23)C1c1ccc(C)o1 (configuration not stated)	90.1% (inactive)
CCCN1C(=O)C(NS(=O)(=O)c2ccc(N)cc2)(C(F)(F)F)C(C(=O)OC)=C1C (configuration not stated)	126% (inactive)
OC(COc1ccc2ccccc2c1)CN1CCOCC1 (configuration not stated)	113% (inactive)
CCCc1[nH]nc2c1C(c1ccc(Br)s1)C(C#N)=C(N)O2 (configuration not stated)	124% (inactive)
OC(COc1cccc2ccccc12)CN1CCN(c2ccccn2)CC1 (configuration not stated)	105% (inactive)
CCC(=O)c1cc2c(cc1NC(=O)c1cccs1)OCCO2	102% (inactive)
O=C(Nc1cc(=O)[nH]c2ncnn12)c1ccccc1Cl	92% (inactive)
COCC(C)N=CC1=C(O)CC(C)(C)CC1=O (configuration not stated)	118% (inactive)
CC1CCc2c(sc3c2C2=NS(=O)(=O)CCN2C=N3)C1 (configuration not stated)	111% (inactive)
CCOC(=O)N1CCC(NC(=O)c2cnn3ccccc23)CC1	106% (inactive)
O=C(Cn1c(-c2ccccn2)nc2ccccc21)NCCN1CCOCC1	79.8% (inactive)
CCC(c1nnnn1Cc1ccco1)N(Cc1cc2cc(OC)ccc2[nH]c1=O)C1CCCCC1 (configuration not stated)	1.98% (active)
COC(=O)c1ccc(NC(=O)c2ccco2)cc1	85.8% (inactive)
Cc1nc2ccc(S(=O)(=O)NCC(=O)O)cc2s1	73.5% (inactive)
Cc1cc(NC(=O)CN2CCCCC2C)nc2c1c(=O)oc1ccccc12 (configuration not stated)	70% (inactive)
O=C1c2ccccc2C(O)N1Cc1ccccc1Cl (configuration not stated)	99% (inactive)
COc1ccccc1-c1nnc(SCC(=O)Nc2cc(C)on2)o1	92.1% (inactive)
CC(=O)Nc1ccc(NS(=O)(=O)c2cc(C)sc2C)cc1	-22.3% (active)

SMILES	HER2 level % of control
CCOC(=O)C1CCCN(C(=O)c2sc3nc(C)nc(N4CCOCC4)c3c2C)C1 (configuration not stated)	87.2% (inactive)
CCCC1CC(C)(C(=O)Cn2[nH]c(=O)ccc2=O)OC1=O (configuration not stated)	109% (inactive)
CCC(C)n1[nH]c(=O)c2c(C)cc(C)nc21 (configuration not stated)	116% (inactive)
CCN1CCc2c(C#N)c(NCc3ccccc3)nc(NCCO)c2C1	94.1% (inactive)
CC(C)c1ccc(OCC(O)Cn2cnc3ccccc32)cc1 (configuration not stated)	83.1% (inactive)
Cn1c(=O)c2c(nc(CN3CCOCC3)n2Cc2ccccc2)n(C)c1=O	75.7% (inactive)
Cn1c(=O)n(C)c(=O)n(CC(=O)N2CCCCC2)c1=O	149% (inactive)
O=C(c1ccc2c(c1)N(Cc1ccc(F)cc1)C(=O)CS2)N1CCOCC1	98.6% (inactive)
CC(C)CCNc1nc(N2CCCC2)c2c(c1C#N)CCN(C)C2	-0.705% (active)
O.O.O.O=S(=O)([O-])OC[C@H]1O[C@@H](O[C@]2(COS(=O)(=O)[O-])O[C@H](OS(=O)(=O)[O-])[C@@H](OS(=O)(=O)[O-])[C@@H]2OS(=O)(=O)[O-])[C@H](OS(=O)(=O)[O-])[C@@H](OS(=O)(=O)[O-])[C@@H]1OS(=O)(=O)[O-].[Al]	102% (inactive)
CCC(=O)NC(=Nc1nc2ccccc2s1)NC(=O)CC	76% (inactive)
CCCc1nc(SCC(=O)Nc2ccccc2OC)c2c(=O)n(C)c(=O)n(C)c2n1	31% (inactive)
CC1CCC(NS(=O)(=O)c2ccc3c(c2)n(C)c(=O)c(=O)n3C)CC1 (configuration not stated)	76.3% (inactive)
CC(C)C1C2=C(CC(C)(C)CC2=O)ON1c1ccccc1 (configuration not stated)	89.9% (inactive)
COc1ccc2oc(C)c(NC(C)=O)c2c1	71.5% (inactive)
COc1ccc(N2C(=O)CN=C2Nc2cccc(C)c2C)cc1OC	70.2% (inactive)
CC(=O)Nc1nc(C)c(Cc2ccccc2)c(=O)[nH]1	142% (inactive)
Cn1c(=O)c2[nH]c(NCC3CCCO3)nc2n(-c2ccccc2)c1=O (configuration not stated)	83.7% (inactive)
CNC(=O)c1cc2c(ccc3ccccc32)oc1=N	74.1% (inactive)
Cn1c(SCC(=O)Nc2cccc(O)c2)nnc1-c1ccc(S(=O)(=O)N2CCOCC2)cc1	100% (inactive)
CCOC(=O)CNC(=O)CN1C(=O)CCSc2ccccc21	106% (inactive)
COc1ccc(CC(=O)Nc2nc3n(n2)C(c2ccccc2)CC(=O)N3)cc1OC (configuration not stated)	104% (inactive)
Cc1ccc(OCC(O)CN2CCN(CC(O)COc3ccc(C)cc3Cl)CC2)c(Cl)c1 (configuration not stated)	65.4% (inactive)
COc1ccccc1CNC(=O)CCn1c(=O)sc2ccccc21	92.5% (inactive)
CCC(c1nnnn1Cc1ccccc1)N(Cc1cc2cc(OC)ccc2[nH]c1=O)CC1CCCO1 (configuration not stated)	117% (inactive)

SMILES	HER2 level % of control
CC(C)C(=O)N1CCN(CCN=CC2=C(O)CC(c3ccco3)CC2=O)CC1 (configuration not stated)	116% (inactive)
Cn1c(-c2ccc(F)cc2)cnc1SCC(=O)NCc1ccco1	85.8% (inactive)
COc1ccccc1CNC(=O)Cn1cc2c(n1)CCCC2	95.6% (inactive)
O=C(NCCN=C1NS(=O)(=O)c2ccccc21)c1ccc(S(=O)(=O)N2CCOCC2)cc1	108% (inactive)
CCn1c(SCC(=O)NCC2CCCO2)nc2cc(S(=O)(=O)N3CCCCC3)ccc21 (configuration not stated)	-27.6% (active)
CC1CCCC(C)N1C(=O)CN1CCN(c2nc(-c3ccc(F)cc3)cs2)CC1 (configuration not stated)	90.1% (inactive)
Cc1ccc(CCNC(=O)C2CCN(S(=O)(=O)N3CCCC3)CC2)cc1	107% (inactive)
C=CCn1c(N)c(C(=O)OCC(C)C)c2nc3ccccc3nc21	86% (inactive)
O=C1CSC(=O)N1CCOCCN1C(=O)CSC1=O	104% (inactive)
Cc1cc(=O)[nH]c(SCc2cc(Cl)ccc2OC(F)F)n1	103% (inactive)
CC(=O)Nc1ccc(S(=O)(=O)Nc2cccc(NC(=O)C(C)(C)C)c2)cc1	127% (inactive)
N#Cc1c(NC(=O)CSc2nc3ccccc3c(=O)n2Cc2ccco2)sc2c1CCCC2	70.4% (inactive)
CCCC1C(c2ccccc2)C(C#N)(C#N)C2(C#N)CC1(N)NC2=O (configuration not stated)	-19.3% (active)
O=C(O)C1C2C=CC(C2)C1C(=O)N1CCN(CCO)CC1 (configuration not stated)	56.8% (inactive)
CCn1cc(C(=O)NCC2CCCO2)c(=O)c2cc(S(=O)(=O)N3CCCCC3)ccc21 (configuration not stated)	108% (inactive)
O=C(c1ccco1)N1CCN(C(=O)C2c3ccccc3Oc3ccccc32)CC1	100% (inactive)
COc1ccc(NC(C)=O)cc1NC(=O)CN1CCN(C2c3ccccc3-c3ccccc32)CC1	71.4% (inactive)
O=C(CSc1nnc(Cn2cnc3ccccc32)o1)c1ccccc1	107% (inactive)
CCN(CC)S(=O)(=O)c1ccc(NC(=O)CN(c2cccc(F)c2)S(C)(=O)=O)cc1	152% (inactive)
COc1ccc(N2CCN(CCNC(=O)c3nnc(Cc4c(F)cccc4Cl)o3)CC2)cc1	103% (inactive)
COc1ccc(C(CNC(=O)c2cccnc2SC)N2CCOCC2)cc1 (configuration not stated)	106% (inactive)
O=C(N1CCOCC1)N1CCOCC1	112% (inactive)
